Measured values as given in PubChem BioAssay.
The source made the active and inactive calls.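 Rule for the calls, unless noted: active = visual image review flags a hit and inhibition of aggregation exceeds 20%; inconclusive = visual hit but inhibition at or below 20%; inactive = no hit on visual image review.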

Tests used:
[1] = inhibitors of TNFa-induced NFkB p65 translocation, primary screen, imaging, HUVEC, MLSMR starter and 10KST1 sets (AID 438;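 active = inhibition above 20% together with a positive visual image hit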;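 note: compound added about 3h40 before a 20 min TNFalpha stimulation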;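 for inhibition: signal is the nuclear over cytoplasmic p65 intensity ratio per well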); conditions: HUVEC TNFa-induced p65 nuclear translocation; cell count: measured here: nuclei count (cytotoxicity indicator), at 2.08 µM; inhibition: at 2 µM, stronger effect = higher value, 0% TNFa-plus-vehicle, 100% no-TNFa wells
[2] = inhibitors of mutant huntingtin aggregation, primary screen, imaging, exon1htt(103Q)mCFP cells, high-content imaging (AID 483); conditions: exon1htt(103Q)mCFP cell line, aggregate imaging, at 2 µM; inhibition of aggregation: stronger effect = higher value; nuclei count: measured here: cell count, toxicity;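 note: compound exposure lasted 3 days before fixation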;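 for nuclei count: percent of the per-plate median nuclei count of sample wells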
[3] = inhibitors of E-selectin induction by TNFa, primary screen, imaging, HUVEC, immunofluorescence, MLSMR starter and 10KST1 sets (AID 487;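 active = visually confirmed hit in the image check and inhibition above 20%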;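 for inhibition: signal is fraction of cell area covered by stained E-selectin grains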;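 for nuclei count: 100% = median nuclei count of all wells on the same plate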); conditions: HUVEC TNFalpha-induced E-selectin immunofluorescence imaging, at 2 µM; inhibition: stronger effect = higher value; nuclei count: measured here: cell number, toxicity
[4] = molecular target: Voltage-gated potassium channel subunit beta-2 (Rattus norvegicus) (UniProt P62483); assay: KvBeta enzyme negative modulators, primary screen, biochemical, NADPH fluorescence (AID 622;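 active = fluorescence slope higher than the sample average by over 3 SD, cut at about -0.22 in these data, passing the limit was not always enough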;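 note: slope of raw intensity against log time taken from 70 to 1610 s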); conditions: recombinant KvBeta, 4-cyanobenzaldehyde reduction, at 10 µM, stronger effect = higher value
[5] = molecular target: Voltage-gated potassium channel subunit beta-2 (Rattus norvegicus) (UniProt P62483); assay: KvBeta positive modulators, primary screen, biochemical, NADPH fluorescence (AID 623;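 active = NADPH fluorescence slope more negative than the mean of all samples by about 3 SD, 99.7% confidence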;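 note: fluorescence intensity change per second fitted from 20 to 320 s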); conditions: Recombinant KvBeta, NADPH fluorescence decrease slope, 10 min; at 10 µM; stronger effect = lower value
[6] = molecular target: Alpha-2C adrenergic receptor (Homo sapiens) (UniProt P18825); assay: modulators of alpha2C/GIRK thallium flux, primary screen, cell-based, HEK293 alpha2C/GIRK1/2 (AID 624;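 active = fluorescence slope after compound addition differing from the mean of all screened samples at 99.7% confidence, in either direction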;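 note: slope of fluorescence ratio to pre-addition baseline per second over 15 to 24 s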); conditions: thallium flux BTC fluorescence, at 10 µM, actives lie on both sides
[7] = inhibitors of Sendai virus-induced IRF3 signaling, primary screen, TLR/RLR signaling modifier project, cell-based, Sendai virus stimulus, luciferase, 10K MLSCN set (AID 602276;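 active = inhibition at or above 50% at 10 µM; inactive = inhibition below 50%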;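 note: firefly luciferase from ISG56 promoter only with Renilla not read in this screen; 0% = Sendai virus plus DMSO and 100% = medium plus DMSO without virus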); conditions: HEK293 RL24 IRF3 luciferase reporter, at 10 µM, stronger effect = higher value
[8] = inhibitors of poly I:C-induced TLR3 signaling, primary screen, cell-based, poly I:C stimulus, luciferase, 10K MLSCN set (AID 602277;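 active = inhibition of the reporter signal at or above 50%; inactive = inhibition below 50%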); conditions: HEK293-TLR3 RL24 IRF3 luciferase reporter, at 10 µM, stronger effect = higher value

Sequence of Voltage-gated potassium channel subunit beta-2 (Rattus norvegicus) (P62483 whole entry, looked up): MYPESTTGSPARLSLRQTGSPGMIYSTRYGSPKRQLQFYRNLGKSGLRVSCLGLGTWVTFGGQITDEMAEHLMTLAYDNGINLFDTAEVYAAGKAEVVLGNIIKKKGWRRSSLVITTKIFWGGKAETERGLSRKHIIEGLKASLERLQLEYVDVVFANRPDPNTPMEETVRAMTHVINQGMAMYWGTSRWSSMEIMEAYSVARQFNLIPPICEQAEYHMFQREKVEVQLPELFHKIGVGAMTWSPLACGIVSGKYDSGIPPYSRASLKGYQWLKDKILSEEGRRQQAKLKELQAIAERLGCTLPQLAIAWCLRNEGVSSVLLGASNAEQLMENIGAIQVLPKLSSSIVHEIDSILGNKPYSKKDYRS
Sequence of Alpha-2C adrenergic receptor (Homo sapiens) (P18825 whole entry, looked up): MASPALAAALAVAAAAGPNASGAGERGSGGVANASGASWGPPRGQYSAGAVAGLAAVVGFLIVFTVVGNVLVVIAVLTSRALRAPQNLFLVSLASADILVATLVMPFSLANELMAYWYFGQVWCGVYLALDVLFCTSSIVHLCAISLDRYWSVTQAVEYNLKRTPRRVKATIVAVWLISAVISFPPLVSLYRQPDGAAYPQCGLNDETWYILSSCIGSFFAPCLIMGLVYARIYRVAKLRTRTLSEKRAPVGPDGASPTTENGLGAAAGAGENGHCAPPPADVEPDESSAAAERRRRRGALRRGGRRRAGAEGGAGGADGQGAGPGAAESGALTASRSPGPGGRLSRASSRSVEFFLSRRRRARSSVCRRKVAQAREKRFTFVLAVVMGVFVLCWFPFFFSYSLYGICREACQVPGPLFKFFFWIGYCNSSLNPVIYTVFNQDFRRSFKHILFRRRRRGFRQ

| Compound | cell count [1] | inhibition [1] | inhibition of aggregation [2] | nuclei count [2] [%] | inhibition [3] | nuclei count [3] [%] | fluorescence slope [4] | NADPH fluorescence slope [5] | slope [6] | inhibition [7] | inhibition [8] |
| --- | --- | --- | --- | --- | --- | --- | --- | --- | --- | --- | --- |
| O=C(Nc1ccon1)c1cc(-c2ccccc2)nc2ccccc12 | 364 | -8% (inactive) | 22.5% (inactive) | 98.4 | -48.5% (inactive) | 116 | -0.286 (inactive) | -6.3e-05 (inactive) | 0.00497 (inactive) | -24.1% (inactive) | 99.8% (active) |
| O=C(C(Cc1ccccc1)n1cccc1)N1CCCCCC1 (stereo unspecified) | 690 | -1.6% (inactive) | 8.2% (inactive) | 104 | -42.3% (inactive) | 115 | -0.517 (inactive) | -1.7e-05 (inactive) | 0.00572 (inactive) | 3.28% (inactive) | 25.3% (inactive) |
| O=C(NCC1CCCO1)c1ccc(N2CCCCC2)nc1 (stereo unspecified) | 684 | -11.2% (inactive) | 1.5% (inactive) | 99.7 | -30.2% (inactive) | 107 | -0.314 (inactive) | 2.7e-06 (inactive) | 0.00663 (inactive) | -7.44% (inactive) | -103% (inactive) |
| Cc1ccc(S(=O)(=O)Cn2nnnc2CN(Cc2ccco2)Cc2cccs2)cc1 | 324 | -1.6% (inactive) | 6.8% (inactive) | 108 | -85.1% (inactive) | 133 | -0.594 (inactive) | -4.2e-05 (inactive) | 0.00355 (inactive) | 7.14% (inactive) | 6.8% (inactive) |
| Cn1c(=O)cc(OCC(=O)NCCCN2CCN(Cc3ccccc3)CC2)c2ccccc21 | 505 | -6.9% (inactive) | 4.5% (inactive) | 86.8 | -124% (inactive) | 135 | -0.556 (inactive) | 2.6e-05 (inactive) | 0.00749 (inactive) | -11.8% (inactive) | 31.2% (inactive) |
| O=C(CSc1nc2ccccc2[nH]1)c1ccc2c(c1)OCO2 | 673 | 2.4% (inactive) | -4% (inactive) | 102 | -2.6% (inactive) | 100 | -0.471 (inactive) | -1.2e-05 (inactive) | 0.00599 (inactive) | 18.8% (inactive) | -39.5% (inactive) |
| Cc1ccc(-c2nc3cc(N)ccc3o2)cc1 | 463 | 1.1% (inactive) | 11.7% (inactive) | 101 | -58.1% (inactive) | 115 | -0.0326 (active) | -3.4e-05 (inactive) | 0.00542 (inactive) | 2.48% (inactive) | -58.1% (inactive) |
| O=C(Cn1c(C(=O)NCC2CCCO2)cc2sccc21)c1ccccc1 (stereo unspecified) | 280 | -13.4% (inactive) | 20.2% (inactive) | 80 | -77.7% (inactive) | 99.3 | -0.611 (inactive) | 5.3e-06 (inactive) | 0.00924 (inactive) | 5.12% (inactive) | 4.66% (inactive) |
| CCOc1ccc(S(=O)(=O)Nc2cccc(Cl)c2)cc1 | 376 | -2.9% (inactive) | -0.3% (inactive) | 78.4 | -10.2% (inactive) | 81.5 | -0.627 (inactive) | -2.5e-05 (inactive) | 0.00349 (inactive) | 38.8% (inactive) | 34.1% (inactive) |
| CCc1ccccc1NC(=O)C(CC)Sc1nc2cc3c(cc2c(=O)n1Cc1ccco1)OCO3 (stereo unspecified) | 486 | 9.8% (inactive) | -21.1% (inactive) | 115 | -3.3% (inactive) | 105 | -0.494 (inactive) | -1.8e-05 (inactive) | 0.00667 (inactive) | 16.3% (inactive) | 22.3% (inactive) |
| COc1ccc(S(=O)(=O)Nc2cccc(C)n2)c2ccccc12 | 713 | 6.1% (inactive) | -1.6% (inactive) | 76.3 | 41.3% (inactive) | 92.3 | -0.528 (inactive) | 2.4e-05 (inactive) | 0.00605 (inactive) | -6.27% (inactive) | 0.733% (inactive) |
| CCCCc1nc2ccccc2n2cc3c(=O)n(C)c(=O)n(C)c3c12 | 877 | 5.2% (inactive) | -29.8% (inactive) | 81.2 | -48.7% (inactive) | 104 | -0.524 (inactive) | -1.7e-05 (inactive) | 0.00741 (inactive) | 14.3% (inactive) | 28.9% (inactive) |
| N#CC1=C(N)OC2=C(CCC/C2=C/c2ccoc2)C1c1ccoc1 (stereo unspecified) | 413 | -5.2% (inactive) | -17.9% (inactive) | 113 | -137% (inactive) | 115 | -0.313 (inactive) | -5.7e-05 (inactive) | 0.00619 (inactive) | -7.37% (inactive) | -9.08% (inactive) |
| CCOC(=O)N1CCN(C(=O)c2ccc(CS(=O)(=O)c3ccc(OC)cc3)o2)CC1 | 516 | 2% (inactive) | -23.5% (inactive) | 90.7 | 8.5% (inactive) | 133 | -0.39 (inactive) | 2.2e-05 (inactive) | 0.0059 (inactive) | 14.8% (inactive) | 23.8% (inactive) |
| O=C(O)CCCc1nc(-c2ccccc2)no1 | 726 | -1.7% (inactive) | -4.5% (inactive) | 91.6 | 22.1% (inactive) | 108 | -0.447 (inactive) | 1.4e-05 (inactive) | 0.00583 (inactive) | 16.6% (inactive) | 20.7% (inactive) |
| CC1=C/C(=C/N(C)c2ccccc2)C(=O)S1 | 582 | -3.5% (inactive) | -10.1% (inactive) | 97.7 | 31.4% (inactive) | 88.1 | -0.61 (inactive) | 1.5e-05 (inactive) | 0.0049 (inactive) | -17.2% (inactive) | -17% (inactive) |
| CCOC(=O)c1sc2nc(SCC#N)n(CCCN3CCCC3=O)c(=O)c2c1C | 399 | 3.4% (inactive) | -11.9% (inactive) | 89.9 | 49% (inactive) | 96.1 | -0.461 (inactive) | -6.7e-05 (inactive) | 0.00586 (inactive) | 4.69% (inactive) | -8.03% (inactive) |
| COc1ccc(-c2nc(CS(=O)CC(=O)N3CCCC3)c(C)o2)cc1 (stereo unspecified) | 465 | 2.6% (inactive) | 6.1% (inactive) | 100 | -51.5% (inactive) | 100 | -0.482 (inactive) | -3.2e-05 (inactive) | 0.006 (inactive) | 26% (inactive) | 5.74% (inactive) |
| COc1ccc2cc(CN(CCO)C(=O)c3ccc(Br)cc3)c(=O)[nH]c2c1 | 333 | 5.3% (inactive) | -21.4% (inactive) | 119 | -33% (inactive) | 118 | -0.613 (inactive) | -4.6e-05 (inactive) | 0.00437 (inactive) | 11.6% (inactive) | 0.693% (inactive) |
| O=C(NCc1ccco1)c1c2c(nc3ccccc13)CCC2 | 301 | -1.7% (inactive) | 11.3% (inactive) | 87.3 | -7.8% (inactive) | 83.7 | -0.494 (inactive) | -5.2e-05 (inactive) | 0.00639 (inactive) | 5.99% (inactive) | 7.89% (inactive) |
| CC(C)N(Cc1nc(-c2ccccc2)no1)C(=O)CCCN1C(=O)c2ccccc2C1=O | 475 | -9.3% (inactive) | -7.3% (inactive) | 112 | -78.3% (inactive) | 158 | -0.53 (inactive) | -8.9e-06 (inactive) | 0.00616 (inactive) | 4.76% (inactive) | 3.27% (inactive) |
| Cn1c(=O)c2c(-c3ccncc3)c3c(nc2n(C)c1=O)-c1ccccc1C3=O | 637 | 0% (inactive) | -3.3% (inactive) | 98.9 | -113% (inactive) | 136 | -0.497 (inactive) | 4.5e-05 (inactive) | 0.00591 (inactive) | 14.2% (inactive) | 22.4% (inactive) |
| CC(=O)NC(C)C(=O)OCC(=O)Nc1ccc(Br)cc1 (stereo unspecified) | 436 | 6.9% (inactive) | 5.5% (inactive) | 112 | -23.8% (inactive) | 116 | -0.246 (inactive) | -5.1e-06 (inactive) | 0.00449 (inactive) | 20% (inactive) | 13.9% (inactive) |
| Cc1cc(NC(=O)CSc2nnc(COc3cccc(C)c3C)n2Cc2ccco2)no1 | 363 | -8.7% (inactive) | 7.4% (inactive) | 93 | -60.4% (inactive) | 101 | -0.6 (inactive) | -6.6e-06 (inactive) | 0.00725 (inactive) | 4.7% (inactive) | 11.9% (inactive) |
| COc1cc2c(C#N)c(N3CCN(c4ccccc4OC)CC3)nc(N)c2c(N)n1 | 660 | 0.7% (inactive) | -14.7% (inactive) | 99.8 | -76.6% (inactive) | 109 | -0.178 (inactive) | 1.8e-06 (inactive) | 0.00562 (inactive) | -0.302% (inactive) | -36.5% (inactive) |
| COc1ccc(-c2nnc(SCC(=O)N3CCOCC3)o2)cc1OC | 603 | 19% (inactive) | -39.9% (inactive) | 86.5 | 38.5% (inactive) | 78.3 | -0.54 (inactive) | 1.3e-05 (inactive) | 0.0068 (inactive) | -13.3% (inactive) | 4.93% (inactive) |
